Set-up in all cases: species or system human, MV4-11 + K-562 + COLO205 + SK-N-BE2 + OVCAR-8
The subject of experiment [1] is AKT1. The note with it: read-out: apparent Kd, n = 1.
Experiment [2] deals with AKT2. Particulars: read-out: apparent Kd; compound concentrations:100 nM and 1000 nM (sheet 'Samples'); n = 1.
The test system of experiment [3] is ATM. Particulars: read-out: apparent Kd; compound concentrations:100 nM and 1000 nM (sheet 'Samples'); n = 1.
The test system of experiment [4] is CIT. The note with it: read-out: apparent Kd; compound concentrations:100 nM and 1000 nM (sheet 'Samples'); n = 1.
Experiment [5] deals with ERBB3. Particulars: read-out: apparent Kd; compound concentrations:100 nM and 1000 nM (sheet 'Samples'); n = 1.
For experiment [6], the system named is GSK3A. The note with it: read-out: apparent Kd; compound concentrations:100 nM and 1000 nM (sheet 'Samples'); n = 1.
Experiment [7] concerns GSK3B. Particulars: read-out: apparent Kd; compound concentrations:100 nM and 1000 nM (sheet 'Samples'); n = 1.
The test system of experiment [8] is LATS1. The note with it: read-out: apparent Kd; compound concentrations:100 nM and 1000 nM (sheet 'Samples'); n = 1.
The subject of experiment [9] is MARK2. Particulars: read-out: apparent Kd; compound concentrations:100 nM and 1000 nM (sheet 'Samples'); n = 1.
Experiment [10] deals with MARK3. The note with it: read-out: apparent Kd; compound concentrations:100 nM and 1000 nM (sheet 'Samples'); n = 1.
Experiment [11] relates to MARK4. Particulars: read-out: apparent Kd; compound concentrations:100 nM and 1000 nM (sheet 'Samples'); n = 1.
The subject of experiment [12] is PAK4. The note with it: read-out: apparent Kd; compound concentrations:100 nM and 1000 nM (sheet 'Samples'); n = 1.
The subject of experiment [13] is PAK6. Particulars: read-out: apparent Kd; compound concentrations:100 nM and 1000 nM (sheet 'Samples'); n = 1.
In experiment [14] the test system is PKN1. Particulars: read-out: apparent Kd; compound concentrations:100 nM and 1000 nM (sheet 'Samples'); n = 1.
The subject of experiment [15] is PKN3. Particulars: read-out: apparent Kd; compound concentrations:100 nM and 1000 nM (sheet 'Samples'); n = 1.
In experiment [16] the test system is PRKACA. Particulars: read-out: apparent Kd; compound concentrations:100 nM and 1000 nM (sheet 'Samples'); n = 1.
For experiment [17], the system named is PRKACB. Particulars: read-out: apparent Kd; compound concentrations:100 nM and 1000 nM (sheet 'Samples'); n = 1.
For experiment [18], the system named is PRKCD. The note with it: read-out: apparent Kd; compound concentrations:100 nM and 1000 nM (sheet 'Samples'); n = 1.
For experiment [19], the system named is PRKCQ. The note with it: read-out: apparent Kd; compound concentrations:100 nM and 1000 nM (sheet 'Samples'); n = 1.
In experiment [20] the test system is PRKG1. Particulars: read-out: apparent Kd; compound concentrations:100 nM and 1000 nM (sheet 'Samples'); n = 1.
The test system of experiment [21] is PRKX. Particulars: read-out: apparent Kd; compound concentrations:100 nM and 1000 nM (sheet 'Samples'); n = 1.
The test system of experiment [22] is TTN. Particulars: read-out: apparent Kd; compound concentrations:100 nM and 1000 nM (sheet 'Samples'); n = 1.
For experiment [23], the system named is ADRBK1. The note with it: read-out: apparent Kd, n = 1.
The test system of experiment [24] is CSNK1G1. Particulars: read-out: apparent Kd; compound concentrations: 100 nM and 1000 nM (sheet 'Samples'), CATDS: 0.16245140586904; n = 1.
Experiment [25] has as its system NQO2. Particulars: read-out: apparent Kd; compound concentrations: 100 nM and 1000 nM (sheet 'Samples'), CATDS: 0.164283529908442; n = 1.
Experiment [26] relates to PDXK. The note with it: read-out: apparent Kd; compound concentrations: 100 nM and 1000 nM (sheet 'Samples'), CATDS: 0.18883200846926201; n = 1.
For experiment [27], the system named is TP53RK. Particulars: read-out: apparent Kd; compound concentrations: 100 nM and 1000 nM (sheet 'Samples'), CATDS: 0.1506883600127; n = 1.
For experiment [28], the system named is VDAC3. The note with it: read-out: apparent Kd; compound concentrations: 100 nM and 1000 nM (sheet 'Samples'), CATDS: 0.190251033630114; n = 1.
Experiment [29] concerns AKT3. Particulars: read-out: apparent Kd; compound concentrations:100 nM and 1000 nM (sheet 'Samples'); n = 1.
Experiment [30] deals with DDX3X;DDX3Y. The note with it: read-out: apparent Kd; compound concentrations:100 nM and 1000 nM (sheet 'Samples'); n = 1.
The subject of experiment [31] is RIOK2. The note with it: read-out: apparent Kd; compound concentrations:100 nM and 1000 nM (sheet 'Samples'); n = 1.
The subject of experiment [32] is MAPK14. The note with it: read-out: apparent Kd; compound concentrations:100 nM and 1000 nM (sheet 'Samples'); n = 1.
The subject of experiment [33] is PIK3C2A. Particulars: read-out: apparent Kd; compound concentrations:100 nM and 1000 nM (sheet 'Samples'); n = 1.
Experiment [34] deals with PRKCI. The note with it: read-out: apparent Kd; compound concentrations:100 nM and 1000 nM (sheet 'Samples'); n = 1.
Experiment [35] deals with PYGL. Particulars: read-out: apparent Kd; compound concentrations:100 nM and 1000 nM (sheet 'Samples'); n = 1.
In experiment [36] the test system is RPS6KA3. The note with it: read-out: apparent Kd; compound concentrations:100 nM and 1000 nM (sheet 'Samples'); n = 1.
The subject of experiment [37] is STK16. The note with it: read-out: apparent Kd; compound concentrations:100 nM and 1000 nM (sheet 'Samples'); n = 1.
Where [38] appears, read: compound concentrations:100 nM and 1000 nM (sheet 'Samples').

Where two headings read alike, the source gives them in different places.

For `CCn1c(-c2nonc2N)nc2c(C#CC(C)(C)O)ncc(OC[C@@H]3CCCN3)c21.O=C(O)C(F)(F)F` [GSK614526A], the potency estimated from few doses in experiment [1] (setting [38]) is 1090 nM; in [2], 934 nM; in [3], 303 nM; in experiment [4] it was 983 nM; in experiment [5], 1810 nM; in experiment [6], 365 nM. Besides, the potency estimated from few doses was 440 nM in [7]; 634 nM in experiment [8]; 762 nM in experiment [9]; 607 nM in experiment [10]; 1040 nM in experiment [11]; 66.7 nM in experiment [12]. For the same molecule, the potency estimated from few doses in experiment [13] was 821 nM; in [14] it was 215 nM; in [15], 150 nM; in [16], 144 nM; in experiment [17], 510 nM; in [18] it was 2140 nM. Besides, the potency estimated from few doses is 1170 nM in [19], 69.9 nM in experiment [20], 1.38 nM in [21] and 544 nM in [22].

On to `CCn1cnc2c(N)ncnc21` [GW345098X], for which the potency estimated from few doses in [23] (compound concentrations: 100 nM and 1000 nM (sheet 'Samples'), CATDS: 0.15222698888400599) was 2400 nM; in experiment [24], 2080 nM; in experiment [25], 2040 nM; in experiment [26] it was 1560 nM; in experiment [27] it was 2450 nM; in [28], 1540 nM.

In the case of `COc1cccc(C2=C(Nc3cccc(O)c3)C(=O)NC2=O)c1` [SB-390771], the potency estimated from few doses in [1] (setting [38]) is 2060 nM; in [29], 1930 nM; in [30], 2110 nM; in [31], 2460 nM.

As to `Cn1cc(C2=C(c3cn(-c4ccccc4)c4ccccc34)C(=O)NC2=O)c2ccccc21` [RO0318564-000], in experiment [1] (compound concentrations: 100 nM and 1000 nM (sheet 'Samples'), CATDS: 1), the potency estimated from few doses was 2080 nM.

As to `CCCC(=O)Nc1n[nH]c2ncccc12` [SB-601436], the potency estimated from few doses in experiment [23] (setting [38]) was 2140 nM; in [32], 1310 nM; in experiment [33], 2470 nM; in experiment [34] it was 2080 nM; in [35] it was 2170 nM; in [36] it was 1890 nM. Moreover, the potency estimated from few doses in [37] is 1480 nM.
